# In PMC6792352, “Limited Chemical Structural Diversity Found to Modulate Thyroid Hormone Receptor in the Tox21 Chemical Library” (Environmental Health Perspectives, 2019):
# Counter-ions that a name gives are not always drawn.
# Test system: thyroid hormone receptor (endogenous TRα and TRβ)
# Design: species or system GH3-TRE-Luc (rat pituitary); GH3-TRE-Luc luciferase reporter, antagonist mode against 1 nM T3, loss of signal, qHTS
# Details: read-out: Average AC50 (uM) GH3-TRE-Antag, antagonist mode, 1 nM T3, no GH3 cytotoxicity hit
row,Structure (SMILES),AC50
1,Brc1ccc(Oc2ccccc2)cc1 [p-Bromodiphenyl ether],44.7 µM
2,CC(=O)O[C@H]1CC[C@@]2(C)C(=CC[C@@H]3[C@@H]2CC[C@]2(C)C(c4cccnc4)=CC[C@@H]32)C1 [Abiraterone acetate],50 µM
3,c1ccc2c(c1)ccc1ccccc12 [Phenanthrene],50.1 µM
4,CCOC(=O)NC(=S)Nc1ccccc1NC(=S)NC(=O)OCC [Thiophanate],47.1 µM
5,C[C@](N)(Cc1ccc(O)c(O)c1)C(=O)O [Methyldopa sesquihydrate],> 50 µM
6,COc1ccccc1NC(=O)c1cc2ccccc2cc1O [3-Hydroxy-2-naphthoic o-anisidide],10.4 µM
7,COc1cc(CNC(=O)CCCC/C=C/C(C)C)ccc1O [Capsaicin],34.4 µM
8,CC(C(=O)O)c1ccc2c(c1)CC(=O)c1ccccc1S2 (stereo not drawn) [Zaltoprofen],29.1 µM
9,O=C(c1ccccc1)c1cc(Cl)ccc1O [(5-Chloro-2-hydroxyphenyl)phenylmethanone],84.3 µM
10,CCCCCCCCCC(C)C=O (stereo not drawn) [2-Methylundecanal],40.2 µM
11,NC(N)=NCc1cccc(I)c1 [3-Iodobenzylguanidine hemisulfate],16.3 µM
12,CN1CCC(OC(c2ccccc2)c2ccccc2)CC1 [Diphenylpyraline hydrochloride],9 µM
13,CCOc1ccc2[nH]cc(C(=O)NCc3ccccc3)c(=O)c2n1 [CP-457920],45.2 µM
14,CN(C)CCN1C(=O)c2ccccc2N(C)c2ccccc21 [Dibenzepin hydrochloride],36.6 µM
15,Oc1ccc2c(c1)OCO2 [Sesamol],> 90 µM
16,COc1cc([C@@H]2c3cc4c(cc3[C@@H](O[C@@H]3O[C@@H]5CO[C@@H](C)O[C@H]5[C@H](O)[C@H]3O)[C@H]3COC(=O)[C@H]23)OCO4)cc(OC)c1OP(=O)(O)O [Etoposide phosphate],21 µM
17,"CC(Cc1ccc(C(C)(C)C)cc1)CN1C[C@@H](C)O[C@@H](C)C1 (stereo partly drawn) [(2R,6S)-Fenpropimorph]",47.3 µM
18,Nc1ccc2c3c(cccc13)-c1ccccc1-2 [3-Aminofluoranthene],40.9 µM
19,C/C(=C\c1csc(C)n1)[C@@H]1C[C@@H]2O[C@]2(C)CCC[C@H](C)[C@H](O)[C@@H](C)C(=O)C(C)(C)[C@@H](O)CC(=O)O1 [Epothilone B],0.0109 µM
20,C/C=C1/C(=O)C[C@H]2[C@@H]3CCC4=CC(=O)CC[C@]4(C)[C@H]3CC[C@]12C [Guggulsterone E],18 µM

row,Structure (SMILES),AC50
1,"Clc1cc(Cl)c2c(c1)N=C1CCCCCN1C2 [1,3-dichloro-6,7,8,9,10,12-hexahydroazepino[2,1-b]quinazoline hydrochloride (1:1)]",40.1 µM
2,Nc1nc(N)c2nc(-c3ccccc3)c(N)nc2n1 [Triamterene],39.2 µM
3,O=C(O)c1cccc(-c2noc(-c3ccccc3F)n2)c1 [Ataluren],10.8 µM
4,O=S(=O)(NS(=O)(=O)C(F)(F)F)C(F)(F)F [1-Hexyl-3-methylimidazolium bis(trifluoromethylsulfonyl)imide],66.1 µM
5,Cc1nc2ccc(CN(C)c3ccc(C(=O)N[C@@H](CCC(=O)O)C(=O)O)s3)cc2c(=O)[nH]1 [Raltitrexed],0.18 µM
6,C=CC[C@]1(O)CC[C@H]2[C@@H]3CCC4=CC(=O)CCC4=C3C=C[C@@]21C [Altrenogest],11.8 µM
7,C[C@@H]1C[C@H]2[C@@H]3CCC4=CC(=O)C=C[C@]4(C)[C@@]3(Cl)[C@@H](O)C[C@]2(C)[C@@]1(OC(=O)c1ccco1)C(=O)CCl [Mometasone furoate],16.9 µM
8,CN(CCOc1ccc(CC2SC(=O)NC2=O)cc1)c1ccccn1 (stereo not drawn) [Rosiglitazone maleate],75.1 µM
9,CN(C)C(=O)Nc1ccc(Oc2ccc(Cl)cc2)cc1 [Chloroxuron],64.2 µM
10,"Oc1ccccc1Cc1ccccc1O [2,2'-Bisphenol F]",> 90 µM
11,Cc1cc(O)c2c(O)c3c(O)cccc3cc2c1 [Chrysarobin],28.1 µM
12,Cc1c(COC(=O)[C@@H]2[C@H](/C=C(\Cl)C(F)(F)F)C2(C)C)cccc1-c1ccccc1 (racemic) [Bifenthrin],17.5 µM
13,COc1c(C)c2c(c(O)c1C/C=C(\C)CCC(=O)O)C(=O)OC2 [Mycophenolic acid],0.537 µM
14,COC(=O)C(C)N(C(=O)Cc1ccccc1)c1c(C)cccc1C (stereo not drawn) [Benalaxyl],> 90 µM
15,O=C1/C(=C/c2cccs2)CCC/C1=C\c1cccs1 [Tenylidone],46.5 µM
16,CCCCCc1ccc(C)cc1O [Amylmetacresol],23.6 µM
17,Cc1ccc2oc(CN(Cc3ccccc3)C(=O)Nc3c(F)cc(F)cc3F)c(-c3ccc(Cl)cc3)c2c1 [FR145237],4.47 µM
18,CC1(C)[C@H](C(=O)O[C@H](C#N)c2cccc(Oc3ccccc3)c2)[C@@H]1C=C(Cl)Cl [alpha-Cypermethrin],> 90 µM
19,CCCCCCCCCCCCCC(=O)O [Tetradecanoic acid],52.3 µM
